According to PubChem BioAssay (EPA / NIEHS):
Records with an inconclusive call do not appear. More than one record can exist for a structure, and the calls need not agree. Active and inactive are the calls of the source. Rule for the calls, unless noted: active = hit-call score of the fitted dose curve at least 0.9, where 1 is the maximum; inactive = score below 0.9.

Columns and labels:
[1] = target: Estrogen receptor (Homo sapiens) (UniProt P03372); experiment: OT_ERa_GFPERaERE_0480: Odyssey Thera (OT) 8-hour HeLa Transcription Induction Assay for Estrogen Receptor (AID 2283381)
Outline: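 Cells (HeLa) receive compound; after 8 h, reporter fluorescence is imaged and quantified by high-content analysis. Gain-of-signal relative to DMSO gives the endpoint.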

[2] = target: Estrogen receptor (Homo sapiens) (UniProt P03372); experiment: OT_ERa_GFPERaERE_0120: Odyssey Thera (OT) 2-hour HeLa Transcription Induction Assay for Estrogen Receptor (AID 2283382; active = hit-call score of the fitted dose curve at least 0.9, where 1 is the maximum)
Outline: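 Measures ESR1 pathway reporter gain-of-signal in HeLa cells after a 2-hour treatment, detected as fluorescent protein induction by microscopy, DMSO as baseline.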

[3] = target: Retinoic acid receptor RXR-alpha (Homo sapiens) (UniProt P19793); experiment: OT_NURR1_NURR1RXRa_1440: Odyssey Thera (OT) 24-hour HEK293T Protein Complementation Assay for Nurr1/retinoid X receptor (RXR) (AID 2283386; active = hit-call score of the fitted dose curve at least 0.9, where 1 is the maximum)
Outline: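 Measured as fluorescence from a reconstituted split reporter, this 24 h HEK293T complementation assay scores compound-induced gain of Nurr1/RXRα association relative to DMSO.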

[4] = target: Peroxisome proliferator-activated receptor gamma (Homo sapiens) (UniProt P37231); experiment: OT_PPARg_PPARgSRC1_0480: Odyssey Thera (OT) 8-hour Protein-Complementation Assay for Peroxisome Proliferator-activated Receptor Gamma / SRC-1 Co-activator (AID 2283387; active = hit-call score of the fitted dose curve at least 0.9, where 1 is the maximum;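 note: nuclear to cytoplasmic split Venus YFP fluorescence ratio reporting PPARg SRC-1 interaction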)
Outline: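 HEK293T transiently transfected with PPARg and SRC-1 fused to Venus YFP fragments, compounds 8 h at 37C. Fixed, Draq5-stained cells imaged; nuclear/cytoplasmic 488 nm fluorescence ratio over at least 350 cells per image; gain fitted versus DMSO.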

[5] = ATG_XTT_Cytotoxicity: Cytotoxicity Assessment in the Attagene TRANS-FACTORIAL HepG2 Assay (AID 2283584; active = hit-call score of the fitted dose curve at least 0.9, where 1 is the maximum;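 for AC50: cells exposed to compound for 24 h before reading; active means loss of viability signal versus DMSO baseline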)
Outline: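 Viability endpoint from XTT after 24 h chemical exposure of reporter-transfected human HepG2 liver cells; signal loss fitted relative to DMSO negative control.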

[6] = TOX21_p53_BLA_p2_viability: Viability Assessment in the Tox21 HCT-116 p53 Agonism Beta-lactamase Assay, Phase 2 (AID 2283591; active = hit-call score of the fitted dose curve at least 0.9, where 1 is the maximum;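 note: compound exposure lasted 16 h at 37 °C; actives lower the ATP signal meaning cytotoxicity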)
Outline: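 HCT-116 p53-bla cells (4000/well) rested 5 h at 37C, then received compounds in DMSO (217-fold dilution) for 16 h at 37C, 5% CO2. After the CCF4 read, CellTiter-Glo was added; ATP luminescence was read after 30 min at room temperature.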

[7] = CEETOX_H295R_11DCORT: CeeTox H295R High-throughput Steroidogenesis Assay for 11-Deoxycortisol (11DCORT) (AID 2283432); settings: actives raise or lower the signal;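 for AC50: 11-deoxycortisol secreted into the medium measured by LC-MS/MS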
Outline: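 H295R cells prestimulated 48 h with 10 uM forskolin, then exposed 48 h to chemical in 0.1% DMSO. 11-Deoxycortisol in medium quantified by HPLC-MS/MS after MTBE extraction; bidirectional fit versus DMSO. MTT viability read in same wells.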

[8] = CEETOX_H295R_OHPREG: CeeTox H295R High-throughput Steroidogenesis Assay for OH-Pregnenolone (OHPREG) (AID 2283434); settings: actives raise or lower the signal
Outline: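 Human adrenal H295R cells were prestimulated 48 h with 10 uM forskolin, then exposed 48 h to chemical in 0.1% DMSO. Medium 17alpha-hydroxypregnenolone was quantified by HPLC-MS/MS after MTBE extraction; bidirectional fitting versus DMSO baseline.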

[9] = CEETOX_H295R_OHPROG: CeeTox H295R High-throughput Steroidogenesis Assay for OH-Progesterone (OHPROG) (AID 2283435); settings: actives raise or lower the signal;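 for AC50: 17alpha-hydroxyprogesterone secreted into medium measured by HPLC-MS/MS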
Outline: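 Secreted 17alpha-hydroxyprogesterone is read by tandem MS from media of forskolin-primed H295R cells dosed with chemical for 48 h. Activity is fitted in both directions against DMSO baseline; cytotoxic concentrations are re-tested diluted.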

[10] = CEETOX_H295R_ANDR: CeeTox H295R High-throughput Steroidogenesis Assay for Androstenedione (ANDR) (AID 2283436); settings: actives raise or lower the signal
Outline: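 H295R human adrenal cells (passages ≤10) were exposed to test chemicals for 48 h; androstenedione in medium was MTBE-extracted and quantified by HPLC-MS/MS against a 7-point standard curve. Bidirectional fitting used DMSO as baseline.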

[11] = CEETOX_H295R_CORTIC: CeeTox H295R High-throughput Steroidogenesis Assay for Corticosterone (CORTIC) (AID 2283437); settings: actives raise or lower the signal;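 note: corticosterone secreted into medium quantified by mass spectrometry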
Outline: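 H295R cells were prestimulated 48 h with 10 uM forskolin, then exposed 48 h to test chemical in 0.1% DMSO. Medium corticosterone was MTBE-extracted and quantified by HPLC-MS/MS; bidirectional fit versus DMSO baseline.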

[12] = CEETOX_H295R_CORTISOL: CeeTox H295R High-throughput Steroidogenesis Assay for Cortisol (AID 2283438); settings: actives raise or lower the signal
Outline: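 Human adrenocortical H295R cells (passage ≤10) received test chemicals for 48 h after forskolin priming. Secreted cortisol was measured by LC-MS/MS.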

[13] = CEETOX_H295R_DOC: CeeTox H295R High-throughput Steroidogenesis Assay for DOC (AID 2283439); settings: actives raise or lower the signal
Outline: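 Secreted DOC was quantified from H295R media by HPLC-MS/MS after 48 h chemical exposure following 48 h forskolin (10 uM) prestimulation. Values were fitted in both directions relative to DMSO, the negative control and baseline.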

[14] = CEETOX_H295R_ESTRADIOL: CeeTox H295R High-throughput Steroidogenesis Assay for Estradiol (AID 2283440); settings: actives raise or lower the signal;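 note: estradiol secreted into medium quantified by LC-MS/MS after dansyl derivatisation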
Outline: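 Estradiol in spent medium measured by LC-MS/MS after dansyl chloride derivatisation. Forskolin-primed (10 uM, 48 h) human adrenal H295R cells received test chemical 48 h at 0.1% DMSO; concentrations lowered until MTT viability >/=70%.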

[15] = CEETOX_H295R_ESTRONE: CeeTox H295R High-throughput Steroidogenesis Assay for Estrone (AID 2283441); settings: actives raise or lower the signal;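 note: estrone secreted into medium measured by LC-MS/MS after dansyl derivatization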
Outline: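 H295R cells; 48 h forskolin (10 uM) prestimulation; 48 h compound exposure, 0.1% DMSO final. Medium estrone: MTBE extraction, dansyl derivatization, HPLC-MS/MS. Bidirectional fit vs DMSO.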

[16] = CEETOX_H295R_PROG: CeeTox H295R High-throughput Steroidogenesis Assay for Progesterone (PROG) (AID 2283442); settings: actives raise or lower the signal;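 for AC50: human H295R adrenal cells primed with 10 µM forskolin before dosing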
Outline: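 Progesterone secreted by human H295R cells was measured by LC-MS/MS following 48 h chemical exposure at 0.1% DMSO, preceded by 48 h forskolin (10 uM) stimulation. Same-well MTT viability; cytotoxic concentrations diluted 10- or 100-fold and retested.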

[17] = CEETOX_H295R_TESTO: CeeTox H295R High-throughput Steroidogenesis Assay for Testosterone (TESTO) (AID 2283457); settings: actives raise or lower the signal
Outline: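 Testosterone secreted into the medium over 48 h by H295R cells (maximum passage 10) was quantified by LC-MS/MS after MTBE extraction. Fitted in both directions against DMSO, with concentrations diluted until MTT viability was ≥70%.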

[18] = target: Peroxisome proliferator-activated receptor gamma (Homo sapiens) (UniProt P37231); experiment: OT_PPARg_PPARgSRC1_1440: Odyssey Thera (OT) 24-hour Protein-Complementation Assay for Peroxisome Proliferator-activated Receptor Gamma/ SRC-1 Co-activator (AID 2283388; active = hit-call score of the fitted dose curve at least 0.9, where 1 is the maximum)
Outline: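 Readout is the 488 nm N/C fluorescence ratio from fixed, Draq5-stained HEK293T cells after 24 h compound exposure. Cells carried transiently transfected PPARg and SRC-1 fused to Venus fragments, transfected 48 h before treatment.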

Measured: AC50

Peroxisome proliferator-activated receptor gamma (Homo sapiens), sequence (P37231 whole entry, looked up, the tested form may be a part): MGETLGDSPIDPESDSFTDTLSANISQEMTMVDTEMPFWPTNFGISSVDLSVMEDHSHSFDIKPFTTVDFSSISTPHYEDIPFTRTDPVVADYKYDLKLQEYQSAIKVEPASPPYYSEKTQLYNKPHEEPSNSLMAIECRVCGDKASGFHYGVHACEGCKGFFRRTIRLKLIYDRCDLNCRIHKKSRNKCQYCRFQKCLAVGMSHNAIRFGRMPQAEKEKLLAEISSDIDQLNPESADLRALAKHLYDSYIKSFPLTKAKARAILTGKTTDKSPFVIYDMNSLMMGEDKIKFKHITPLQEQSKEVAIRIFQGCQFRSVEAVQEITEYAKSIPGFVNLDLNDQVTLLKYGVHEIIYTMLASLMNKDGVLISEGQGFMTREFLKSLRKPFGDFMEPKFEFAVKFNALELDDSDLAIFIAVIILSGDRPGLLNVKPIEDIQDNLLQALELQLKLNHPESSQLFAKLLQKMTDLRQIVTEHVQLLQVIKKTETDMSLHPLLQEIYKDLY
Retinoic acid receptor RXR-alpha (Homo sapiens), sequence (P19793 whole entry, looked up): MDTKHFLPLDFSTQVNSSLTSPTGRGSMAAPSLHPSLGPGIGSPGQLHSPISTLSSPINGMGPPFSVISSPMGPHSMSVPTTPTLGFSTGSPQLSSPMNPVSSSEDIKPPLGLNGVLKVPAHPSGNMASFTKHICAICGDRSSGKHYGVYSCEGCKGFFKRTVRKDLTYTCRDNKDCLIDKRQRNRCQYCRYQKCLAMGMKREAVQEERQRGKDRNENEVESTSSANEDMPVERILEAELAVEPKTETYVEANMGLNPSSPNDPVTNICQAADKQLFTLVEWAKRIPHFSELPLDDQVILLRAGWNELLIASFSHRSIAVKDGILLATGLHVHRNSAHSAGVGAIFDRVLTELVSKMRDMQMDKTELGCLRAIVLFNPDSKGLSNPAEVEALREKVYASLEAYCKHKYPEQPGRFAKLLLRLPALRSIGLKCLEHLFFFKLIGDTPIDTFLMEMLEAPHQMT
Estrogen receptor (Homo sapiens), sequence (P03372 whole entry, looked up): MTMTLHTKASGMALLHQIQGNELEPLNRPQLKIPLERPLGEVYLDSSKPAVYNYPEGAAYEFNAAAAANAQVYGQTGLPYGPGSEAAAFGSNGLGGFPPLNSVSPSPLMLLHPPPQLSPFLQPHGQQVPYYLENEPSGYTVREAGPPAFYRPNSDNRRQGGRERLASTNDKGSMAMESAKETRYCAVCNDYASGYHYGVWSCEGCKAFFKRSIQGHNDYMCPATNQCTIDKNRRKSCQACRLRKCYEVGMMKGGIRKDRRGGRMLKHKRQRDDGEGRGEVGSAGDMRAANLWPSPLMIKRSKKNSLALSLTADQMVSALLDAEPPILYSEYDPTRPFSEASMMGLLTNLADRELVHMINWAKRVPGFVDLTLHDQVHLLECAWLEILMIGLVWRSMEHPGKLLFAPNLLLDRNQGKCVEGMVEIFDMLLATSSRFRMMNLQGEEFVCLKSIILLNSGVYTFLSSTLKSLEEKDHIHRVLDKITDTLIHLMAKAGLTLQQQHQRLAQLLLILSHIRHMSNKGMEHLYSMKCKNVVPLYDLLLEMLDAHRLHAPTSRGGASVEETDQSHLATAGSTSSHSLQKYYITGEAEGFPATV

CCCCC(CC)CCC(CC(C)C)OS(=O)(=O)O (stereo not given)
inactive: [1] | [2] | [3] | [4] | [5] | [6]

COc1ccc2nc(N)sc2c1
inactive: [7] | [8] | [10] | [11] | [12] | [13] | [14] | [15] | [17] | [5]
active: [9] 7.33 µM | [16] 22.4 µM

CCCCCCCOC(=O)CCC
inactive: [1] | [2] | [3] | [4] | [5]

CO[Si](CCC1CCC2OC2C1)(OC)OC (stereo not given)
inactive: [7] | [8] | [9] | [10] | [11] | [12] | [13] | [16] | [17] | [5]

c1c[nH]cn1
inactive: [1] | [2] | [4]

CCCCCCCC[N+](C)(CCCCCCCC)CCCCCCCC
inactive: [1] | [4] | [18]
active: [2] 12.4 µM | [5] 9.48 µM

C#CC1(O)CC[C@H]2[C@@H]3CCC4=CCCC[C@@H]4[C@H]3CC[C@@]21C (stereo not given in full)
active: [7] 7.32 µM | [9] 7.02 µM | [12] 7.01 µM | [13] 2.03 µM | [5] 42.3 µM | [6] 57.2 µM
inactive: [8] | [11] | [16] | [6]

C1=CCCC1
inactive: [7] | [10] | [11] | [12] | [13] | [17]

COc1ccc(NC(C)=O)cc1N
inactive: [5]

C1CN(SSN2CCOCC2)CCO1
inactive: [1] | [2] | [6]

CC1=NN(c2cc(S(=O)(=O)O)ccc2Cl)C(=O)C1N=Nc1ccccc1 (stereo not given)
inactive: [1] | [2] | [4] | [5]

O=S(=O)(O)c1ccccc1C=Cc1ccc(-c2ccc(C=Cc3ccccc3S(=O)(=O)O)cc2)cc1
inactive: [1] | [4] | [6]
active: [3] 66.8 µM

CCCCCCCCCCOS(=O)(=O)O
inactive: [1] | [2] | [4] | [5] | [6]

C1=Cc2ccccc2C1
inactive: [1] | [2] | [3] | [4] | [5]

CCCCCCCCCCCCCCCCCC#N
inactive: [5]

CCO[Si](C)(OCC)OCC
inactive: [1] | [2] | [3] | [5] | [6]
